From PubChem BioAssay (NCI)
About 83,000 compounds went through this panel and 20% of them were active in at least one assay; those are over-represented in the sample as a whole.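 How to read the values: 0–100, growth inhibition (40 = 60% inhibited); 0, no net growth; -100 to 0, cell death (-40 = 40% of starting cells died; -100 = all dead).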 Values without a mark were called inactive. Calls of active or inactive are those of the source. The calls were made as follows: active = growth percent below 10; inactive = the rest.

Each compound was assayed on MDA-MB-468 breast (assay: NCI-60 one-dose screen, 48 h (100 = growth as untreated, 0 = no growth, -100 = all killed)). Conditions: 10 µM unless noted.
`CCOC(=O)C(=O)CC(=O)N1C(=S)NC(=O)C1CC(C)C` (stereo not given) gave a growth of 85.1%.
For `O=c1[nH]c2ccccc2cc1CSc1ccccc1Nc1nccc(-c2ccc(Cl)cc2)n1`, the growth was 99.3%.
Work on `O=C(Nc1ccccc1)C(CCCCN1C(=O)c2ccccc2C1=O)N1C(=O)c2ccccc2C1=O` (stereo not given) yielded a growth of 103%.
Compound `O=c1cc2oc3cc(O)c(O)cc3c(-c3ccccc3O)c-2cc1O` has a growth of 93.9%.
With `O=C(Nc1ccncc1)C(=O)c1cn(S(=O)(=O)c2cccc(Cl)c2F)c2ccccc12` the growth was 33%.
With `O=C(CCc1nnc2sc(-c3ccc(Cl)cc3Cl)nn12)c1nc2ccccc2[nH]1` the growth was -56.2% (active).
Compound `CCOC(=O)CCC(NC(=O)c1ccc(N)cc1)C(=O)OCC` (stereo not given) has a growth of 102%.
In the case of `O=C(c1ccc(F)c(Cl)c1)N1c2ccccc2Sc2ccccc21`, the growth is reported as 63.1%.
In the case of `CCCSc1ccc2nc(NC(=O)OC)[nH]c2c1`, the growth is reported as -7.05% (active).
For `C=C1C(=O)O[C@H]2[C@H]1CC/C(CNC(=O)C(C)c1ccc(CC(C)C)cc1)=C\CC[C@@]1(C)O[C@@H]21` (stereo not given in full), the growth was -23.5% (active).
For `CC(C)(C)OC(=O)N1CCc2c(sc3ncnc(N/N=C/c4cccc5ccccc45)c23)C1`, the growth was 5.85% (active).
Compound `O=C1/C(=C/c2ccccc2[N+](=O)[O-])Oc2ccc(O)c(O)c21` has a growth of 37.5%.
With `O=S1(=O)c2ccccc2Oc2ccccc21` the growth was 96.4%.
`O=C1C(Cl)=C(Nc2cccc3cc4ccccc4nc23)C(=O)c2ccccc21` was tested, and the growth was 40.9%.
With `CCC(C)C1NC(=O)C(CC(C)C)NC(=O)C(C)NC(=O)C(C(C)C)NC(=O)C(CCCCN)NC(=O)C(CC(C)C)NC(=O)C(C(C)C)NC(=O)[C@H](C)NC(=O)C(C(C)CC)NC(=O)C(CCCN=C(N)N)NC(=O)C(CCCCN)NC(=O)C(CCCN=C(N)N)NC(=O)C(CCCCN)NC(=O)C([C@H](C)CC)NC(=O)C(CCCCN)NC1=O` (stereo not given in full) the growth was -4.06% (active).
